According to PubChem BioAssay (EPA / NIEHS):
Values joined by “and” are separate entries in the source; they are usually repeats but may differ in a detail not shown here. Equal values may be shown once. Active and inactive are the calls of the source. The calls were made as follows: active = hit-call score of the fitted dose curve at least 0.9, where 1 is the maximum; inactive = score below 0.9.

The compounds below were run on Interleukin 6 (IL6), IL6 (gene 3569) (assay: BSK_BT_xIL6: BioMAP Diversity Plus: BT Assay for Interleukin 6 (IL6) Biomarker Activity (AID 2284228)). Details: primary human B cells with PBMC.
Procedure: BSK_BT is a cell-based, multiplexed-readout assay that uses B cell and peripheral blood mononuclear cells, a human vascular primary cell co-culture, with measurements taken at 24 hours after chemical dosing in a microplate: 96-well plate.BSK_BT_xIL6 is an assay component measured in the BSK_BT assay. It measures secreted IL-6 related to regulation of gene expression using LumineX xMAP technology.Data from the assay component BSK_BT_xIL6 was analyzed at the endpoint, BSK_BT_xIL6, in the positive analysis fitting direction relative to DMSO as the negative control and baseline of activity. Using a type of cytokine quantitation reporter, gain or loss-of-signal activity can be used to understand protein changes. To generalize the intended target to other relatable targets, this assay endpoint is annotated to the 'cytokine' intended target family, where the subfamily is 'interleukins'.
The levels of cell surface (or secreted, indicated by the prefix "s") biomarker endpoints were measured by ELISA. Overt cytotoxicity to cells in confluent adherent cultures (all systems other than the BT system) was assessed by measuring total protein levels using sulforhodamine B (SRB) staining in parallel cultures at the time of biomarker measurements, indicated as SRB endpoints. For proliferation assays for adherent cell types, individual cell types are cultured at sub-confluence and relative cell numbers quantified by SRB staining at time points optimized for each system (48 h: 3C and CASM3C systems; 72 h: BT and HDF3CGF systems; 96 h: SAg system). SRB was performed by staining cells with 0.1% SRB after fixation with 10% TCA and reading wells at 560 nm.Viability and proliferation of PBMC (T cells) was quantified by Alamar Blue reduction for the SAg and BT systems. For PBMC viability (referred to as PBMC Cytotoxicity within the assay endpoint names), cells were plated (75,000/well in a 96-well plate) and then chemical samples added for 1 h before addition of activators, SEB and TSST-1 (20 ng/mL final concentration each). Cells were incubated for 90 h. Then, Alamar Blue (20 uL/well) (Invitrogen, Cat DAL1100) was added for 6 h, and the plates were read with a fluorescence microplate reader at 546/580 nm (excitation/emission). For PBMC proliferation, cells were plated and activated as above but incubated for only 16 h prior to addition of Alamar Blue. Plates were read after 6 h.
For `CC(C)C(=O)C(C)C`, the outcome was “inactive”.
In the case of `C=CC(=O)OCC(Br)CBr` (configuration not stated), the AC50 is reported as 12.9 µM (active).
With `CCOc1nc(F)cc2nc(S(=O)(=O)Nc3c(Cl)cccc3C(=O)OC)nn12` the outcome was “inactive”.
For `C=CCOCC(O)CCl` (configuration not stated), the outcome was “inactive”.
For `C=CC=CC=CCCCCC`, the AC50 was 6.43 µM (active).
For `COCc1c(C(C)C)nc(C(C)C)c(/C=C/[C@@H](O)C[C@@H](O)CC(=O)O)c1-c1ccc(F)cc1`, the AC50 was 0.494 µM (active).
`CCO[Si](CCCN=C=O)(OCC)OCC` was tested, and the outcome was “inactive”.
For `CC1OC1C1CCC2(C)OC2C1` (configuration not stated), the outcome was “inactive”.
For `N#[N+]c1ccc2c(S(=O)(=O)[O-])cccc2c1O`, the outcome was “inactive”.
For `CCCCCCCCc1ccc(Nc2ccc(CCCCCCCC)cc2)cc1`, the outcome was “inactive”.
`O=Nc1ccc(O)cc1` was tested, and the outcome was “inactive”.
In the case of `C=CCOc1c(Br)cc(Br)cc1Br`, the outcome is reported as “inactive”.
With `CCCCC(CC)COC(=O)c1ccccc1O` (configuration not stated) the outcome was “inactive”.
For `c1ccc2c(c1)ccc1ncccc12`, the AC50 was 1.14 µM (active).
In the case of `c1ccc(-c2ccccn2)nc1`, the outcome is reported as “inactive”.
`O=c1c2ccccc2oc2ccccc12` was tested, and the outcome was “inactive”.
For `C/C=C\C/C=C/CCCCCCCCOC(C)=O`, the AC50 was 15.2 µM (active).
In the case of `S=C(NC1CCCCC1)NC1CCCCC1`, the outcome is reported as “inactive”.
In the case of `CCCCC/C=C\C/C=C\CCCCCCCC(=O)OC`, the AC50 is reported as 24.8 µM (active).
In the case of `COc1ccc2nc(N)sc2c1`, the outcome is reported as “inactive”.
With `c1ccc2c(c1)ccc1cc3c(ccc4ccccc43)cc12` the AC50 was 3.57 µM (active) and 15 nM (active).
In the case of `O=C(Cl)c1cc(C(=O)Cl)cc(C(=O)Cl)c1`, the AC50 is reported as 27.6 µM (active).
`O=C(Nc1ccccc1SSc1ccccc1NC(=O)c1ccccc1)c1ccccc1` was tested, and the AC50 was 13.2 µM (active).
`CCCCNc1ccc(NCCCC)c2c1C(=O)c1ccccc1C2=O` was tested, and the outcome was “inactive”.
In the case of `CC(C)(c1cc(Br)c(OCCO)c(Br)c1)c1cc(Br)c(OCCO)c(Br)c1`, the AC50 is reported as 16.2 µM (active).
With `C#CC1(O)CC[C@H]2[C@@H]3CCC4=CCCC[C@@H]4[C@H]3CC[C@@]21C` (some centres not stated) the AC50 was 28.1 µM (active).
`CCCCCCCCCCCCCCCC[N+](C)(C)CC` was tested, and the AC50 was 13.4 µM (active).
